Test results published in the supplement of paper PMC9794691.

Key:
[1] = system: H1975; assay: area under confluence curve of compound monotherapy; compare to DMSO control AUC of the same experiment (AUC (confluence x time, arbitrary))
Outline: (§1)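 Adenocarcinoma lines were grown in RPMI 1640 with 10% FBS at 37 °C and 5% CO2, seeded at 20,000–30,000 cells/well in 48-well plates, and treated the next day with test compound alone at one dose: 1 uM or the highest dose giving <50% parental inhibition. Every 3–4 days the wells were washed with PBS and the drug was refreshed, and medium was drug-free from the DTP stage (10–21 days). IncuCyte tracked confluence until wells given only an EGFR inhibitor regrew. Area under the confluence curve was calculated in Prism, taking the median of triplicates where run, and set beside the vehicle value from the same experiment.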

[2] = system: HCC2279; assay: as above
Outline: as §1

[3] = system: HCC2935; assay: as above
Outline: as §1

[4] = system: HCC4006; assay: as above
Outline: as §1

[5] = system: HCC827; assay: as above
Outline: as §1

[6] = system: II-18; assay: as above
Outline: as §1

[7] = system: H1975; assay: area under confluence curve of osimertinib + compound combination regimen (DTP regrowth); compare to osimertinib-only DTP control AUC of the same experiment (AUC (confluence x time, arbitrary))
Outline: (§2)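 Two schedules were compared in EGFR-mutant NSCLC lines. In one, the EGFR inhibitor and a fixed-dose test compound were given together up to the persister stage (10–21 days), followed by drug-free medium. In the other, the inhibitor alone came first and the test compound second. Prism calculated the area under the IncuCyte confluence–time curve, taking the median of triplicates where these were available.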

[8] = system: HCC2279; assay: as above
Outline: as §2

[9] = system: HCC2935; assay: as above
Outline: as §2

[10] = system: HCC4006; assay: as above
Outline: as §2

[11] = system: HCC827; assay: as above
Outline: as §2

[12] = system: II-18; assay: as above
Outline: as §2

## CCN1CCN(Cc2ccc(Nc3ncc(F)c(-c4cc(F)c5nc(C)n(C(C)C)c5c4)n3)nc2)CC1 [Abemaciclib]
[1]; 100 nM, DMSO control AUC in same experiment: 14522
  area under confluence curve: 13800
[2]; 100 nM, DMSO control AUC in same experiment: 27284
  area under confluence curve: 22900
[3]; 100 nM, DMSO control AUC in same experiment: 11459
  area under confluence curve: 8290
[4]; 100 nM, DMSO control AUC in same experiment: 10921
  area under confluence curve: 9680
[5]; 100 nM, DMSO control AUC in same experiment: 48895
  area under confluence curve: 48500
[6]; 100 nM, DMSO control AUC in same experiment: 13556
  area under confluence curve: 14000

## COc1nnc2ccc(N3CCC(c4ccc(OCCN5CCN(C)C(=O)[C@H]5C)cc4)CC3)nn12
[1]; 300 nM, DMSO control AUC in same experiment: 14522
  area under confluence curve: 6020
[2]; 300 nM, DMSO control AUC in same experiment: 27284
  area under confluence curve: 21500
[3]; 300 nM, DMSO control AUC in same experiment: 11459
  area under confluence curve: 13000
[4]; 30 nM, DMSO control AUC in same experiment: 10921
  area under confluence curve: 6660
[5]; 300 nM, DMSO control AUC in same experiment: 48895
  area under confluence curve: 42000
[6]; 30 nM, DMSO control AUC in same experiment: 18996
  area under confluence curve: 14400

## Cc1cc(N2C[C@@H](C)N[C@@H](C)C2)ncc1-c1ccc(-c2nc3c(ccn3C)c(=O)[nH]2)cc1
[1]; 1000 nM, DMSO control AUC in same experiment: 20657
  area under confluence curve: 19600
[2]; 1000 nM, DMSO control AUC in same experiment: 40085
  area under confluence curve: 40800
[3]; 1000 nM, DMSO control AUC in same experiment: 15413
  area under confluence curve: 14600
[4]; 1000 nM, DMSO control AUC in same experiment: 10921
  area under confluence curve: 10500
[5]; 1000 nM, DMSO control AUC in same experiment: 48895
  area under confluence curve: 48800
[6]; 1000 nM, DMSO control AUC in same experiment: 7080
  area under confluence curve: 6490

## COC(=O)c1ccc([C@H]2c3[nH]c4ccccc4c3C[C@H](C(=O)OC)N2C(=O)CCl)cc1 + C=CC(=O)Nc1cc(Nc2nccc(-c3cn(C)c4ccccc34)n2)c(OC)cc1N(C)CCN(C)C [osimertinib]
[7]; test compound dose 100 nM, dosing schedule: sequential, osimertinib-only DTP control AUC in same experiment: 9919, DMSO control AUC in same experiment: 26010
  area under confluence curve: 7660
[7]; test compound dose 100 nM, dosing schedule: upfront, osimertinib-only DTP control AUC in same experiment: 15327, DMSO control AUC in same experiment: 26010
  area under confluence curve: 13400
[8]; test compound dose 100 nM, dosing schedule: sequential, osimertinib-only DTP control AUC in same experiment: 11520, DMSO control AUC in same experiment: 9426
  area under confluence curve: 13900
[8]; test compound dose 100 nM, dosing schedule: upfront, osimertinib-only DTP control AUC in same experiment: 21942, DMSO control AUC in same experiment: 9426
  area under confluence curve: 20100
[9]; test compound dose 100 nM, dosing schedule: sequential, osimertinib-only DTP control AUC in same experiment: 9121, DMSO control AUC in same experiment: 11459
  area under confluence curve: 5900
[9]; test compound dose 100 nM, dosing schedule: upfront, osimertinib-only DTP control AUC in same experiment: 12748, DMSO control AUC in same experiment: 11459
  area under confluence curve: 6780
[10]; test compound dose 100 nM, dosing schedule: sequential, osimertinib-only DTP control AUC in same experiment: 19238, DMSO control AUC in same experiment: 16638
  area under confluence curve: 19000
[10]; test compound dose 100 nM, dosing schedule: upfront, osimertinib-only DTP control AUC in same experiment: 21234, DMSO control AUC in same experiment: 16638
  area under confluence curve: 21000
[11]; test compound dose 100 nM, dosing schedule: sequential, osimertinib-only DTP control AUC in same experiment: 25096, DMSO control AUC in same experiment: 35394
  area under confluence curve: 6740
[11]; test compound dose 100 nM, dosing schedule: upfront, osimertinib-only DTP control AUC in same experiment: 27382, DMSO control AUC in same experiment: 35394
  area under confluence curve: 27100
[12]; test compound dose 100 nM, dosing schedule: sequential, osimertinib-only DTP control AUC in same experiment: 3520, DMSO control AUC in same experiment: 13556
  area under confluence curve: 183
[12]; test compound dose 100 nM, dosing schedule: upfront, osimertinib-only DTP control AUC in same experiment: 6532, DMSO control AUC in same experiment: 13556
  area under confluence curve: 1800

## C[C@@H](Oc1cc(-c2cnn(C3CCNCC3)c2)cnc1N)c1c(Cl)ccc(F)c1Cl [Crizotinib]
[1]; 1000 nM, DMSO control AUC in same experiment: 15857
  area under confluence curve: 9870
[2]; 1000 nM, DMSO control AUC in same experiment: 14404
  area under confluence curve: 13900
[3]; 1000 nM, DMSO control AUC in same experiment: 19215
  area under confluence curve: 19300
[4]; 1000 nM, DMSO control AUC in same experiment: 18415
  area under confluence curve: 16500
[5]; 1000 nM, DMSO control AUC in same experiment: 21320
  area under confluence curve: 19500
[6]; 1000 nM, DMSO control AUC in same experiment: 11834
  area under confluence curve: 6690

## Cc1cc(N2C[C@@H](C)N[C@@H](C)C2)ncc1-c1ccc(-c2nc3c(ccn3C)c(=O)[nH]2)cc1 + C=CC(=O)Nc1cc(Nc2nccc(-c3cn(C)c4ccccc34)n2)c(OC)cc1N(C)CCN(C)C [osimertinib]
[7]; test compound dose 1000 nM, dosing schedule: sequential, osimertinib-only DTP control AUC in same experiment: 15943, DMSO control AUC in same experiment: 20657
  area under confluence curve: 12600
[7]; test compound dose 1000 nM, dosing schedule: upfront, osimertinib-only DTP control AUC in same experiment: 27804, DMSO control AUC in same experiment: 20657
  area under confluence curve: 11600
[8]; test compound dose 1000 nM, dosing schedule: sequential, osimertinib-only DTP control AUC in same experiment: 15997, DMSO control AUC in same experiment: 40085
  area under confluence curve: 7150
[8]; test compound dose 1000 nM, dosing schedule: upfront, osimertinib-only DTP control AUC in same experiment: 28057, DMSO control AUC in same experiment: 40085
  area under confluence curve: 4140
[9]; test compound dose 1000 nM, dosing schedule: sequential, osimertinib-only DTP control AUC in same experiment: 7139, DMSO control AUC in same experiment: 15413
  area under confluence curve: 3770
[9]; test compound dose 1000 nM, dosing schedule: upfront, osimertinib-only DTP control AUC in same experiment: 19044, DMSO control AUC in same experiment: 15413
  area under confluence curve: 6190
[10]; test compound dose 1000 nM, dosing schedule: sequential, osimertinib-only DTP control AUC in same experiment: 14882, DMSO control AUC in same experiment: 10921
  area under confluence curve: 6450
[10]; test compound dose 1000 nM, dosing schedule: upfront, osimertinib-only DTP control AUC in same experiment: 18913, DMSO control AUC in same experiment: 10921
  area under confluence curve: 7770
[11]; test compound dose 1000 nM, dosing schedule: sequential, osimertinib-only DTP control AUC in same experiment: 18675, DMSO control AUC in same experiment: 48895
  area under confluence curve: 2580
[11]; test compound dose 1000 nM, dosing schedule: upfront, osimertinib-only DTP control AUC in same experiment: 25542, DMSO control AUC in same experiment: 48895
  area under confluence curve: 7720
[12]; test compound dose 1000 nM, dosing schedule: sequential, osimertinib-only DTP control AUC in same experiment: 21122, DMSO control AUC in same experiment: 7080
  area under confluence curve: 1300
[12]; test compound dose 1000 nM, dosing schedule: upfront, osimertinib-only DTP control AUC in same experiment: 22894, DMSO control AUC in same experiment: 7080
  area under confluence curve: 1140
